# Columns and labels:
# [1] = target: Sphingosine kinase 1 (Homo sapiens) (UniProt Q9NYA1); conditions: at 1 µM;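 also: mean SPHK1 inhibition value reported from the GSK PKIS kinase panel screen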
# [2] = target: T1, Sphingosine kinase 2 (Homo sapiens) (UniProt Q9NRA0); conditions: at 0.1 µM
# T1 sequence (whole entry): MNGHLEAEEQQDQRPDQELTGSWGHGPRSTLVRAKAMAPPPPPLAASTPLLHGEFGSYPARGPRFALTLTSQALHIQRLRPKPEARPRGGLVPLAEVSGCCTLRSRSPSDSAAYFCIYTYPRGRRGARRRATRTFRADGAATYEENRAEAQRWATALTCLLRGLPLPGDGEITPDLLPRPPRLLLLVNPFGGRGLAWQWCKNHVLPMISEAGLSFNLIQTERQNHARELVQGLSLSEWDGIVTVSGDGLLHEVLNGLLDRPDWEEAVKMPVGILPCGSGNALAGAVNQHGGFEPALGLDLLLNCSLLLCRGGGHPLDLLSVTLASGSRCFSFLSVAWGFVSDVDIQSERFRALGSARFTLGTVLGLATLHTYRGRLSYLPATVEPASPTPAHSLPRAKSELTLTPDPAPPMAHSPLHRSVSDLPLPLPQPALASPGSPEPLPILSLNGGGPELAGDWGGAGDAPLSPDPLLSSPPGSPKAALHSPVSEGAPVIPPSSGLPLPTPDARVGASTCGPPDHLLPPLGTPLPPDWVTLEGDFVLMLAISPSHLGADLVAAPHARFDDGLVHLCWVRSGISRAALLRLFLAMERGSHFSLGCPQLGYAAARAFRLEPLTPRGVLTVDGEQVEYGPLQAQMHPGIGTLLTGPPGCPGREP
# [3] = target: T1, Sphingosine kinase 2 (Homo sapiens); conditions: at 1 µM
# [4] = target: Casein kinase II subunit alpha (Homo sapiens) (UniProt P68400); conditions: at 0.1 µM
# [5] = target: Casein kinase II subunit alpha (Homo sapiens) (UniProt P68400); conditions: at 1 µM
# [6] = target: T2, Inhibitor of nuclear factor kappa-B kinase subunit alpha (Homo sapiens) (UniProt O15111); conditions: at 0.1 µM
# T2 sequence (whole entry): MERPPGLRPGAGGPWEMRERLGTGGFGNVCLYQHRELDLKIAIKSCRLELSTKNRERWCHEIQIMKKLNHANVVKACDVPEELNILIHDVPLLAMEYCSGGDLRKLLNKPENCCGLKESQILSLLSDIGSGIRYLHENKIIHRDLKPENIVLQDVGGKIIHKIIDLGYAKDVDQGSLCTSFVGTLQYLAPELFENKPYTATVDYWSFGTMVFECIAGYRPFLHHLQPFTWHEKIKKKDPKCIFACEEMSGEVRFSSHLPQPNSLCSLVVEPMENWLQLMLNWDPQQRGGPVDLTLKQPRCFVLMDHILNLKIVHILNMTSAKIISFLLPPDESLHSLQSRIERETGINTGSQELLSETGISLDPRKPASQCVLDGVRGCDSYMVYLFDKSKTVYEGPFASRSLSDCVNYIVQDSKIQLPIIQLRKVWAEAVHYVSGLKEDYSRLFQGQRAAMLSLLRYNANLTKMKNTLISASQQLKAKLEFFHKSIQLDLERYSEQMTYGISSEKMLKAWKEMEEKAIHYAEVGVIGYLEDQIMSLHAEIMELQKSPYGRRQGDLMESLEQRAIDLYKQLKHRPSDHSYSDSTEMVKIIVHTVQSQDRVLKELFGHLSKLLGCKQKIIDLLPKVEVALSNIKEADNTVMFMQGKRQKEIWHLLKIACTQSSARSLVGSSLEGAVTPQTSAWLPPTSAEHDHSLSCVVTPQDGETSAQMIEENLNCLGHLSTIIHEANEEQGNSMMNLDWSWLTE
# [7] = target: T2, Inhibitor of nuclear factor kappa-B kinase subunit alpha (Homo sapiens); conditions: at 1 µM
# [8] = target: T3, Inhibitor of nuclear factor kappa-B kinase subunit beta (Homo sapiens) (UniProt O14920); conditions: at 0.1 µM
# T3 sequence (whole entry): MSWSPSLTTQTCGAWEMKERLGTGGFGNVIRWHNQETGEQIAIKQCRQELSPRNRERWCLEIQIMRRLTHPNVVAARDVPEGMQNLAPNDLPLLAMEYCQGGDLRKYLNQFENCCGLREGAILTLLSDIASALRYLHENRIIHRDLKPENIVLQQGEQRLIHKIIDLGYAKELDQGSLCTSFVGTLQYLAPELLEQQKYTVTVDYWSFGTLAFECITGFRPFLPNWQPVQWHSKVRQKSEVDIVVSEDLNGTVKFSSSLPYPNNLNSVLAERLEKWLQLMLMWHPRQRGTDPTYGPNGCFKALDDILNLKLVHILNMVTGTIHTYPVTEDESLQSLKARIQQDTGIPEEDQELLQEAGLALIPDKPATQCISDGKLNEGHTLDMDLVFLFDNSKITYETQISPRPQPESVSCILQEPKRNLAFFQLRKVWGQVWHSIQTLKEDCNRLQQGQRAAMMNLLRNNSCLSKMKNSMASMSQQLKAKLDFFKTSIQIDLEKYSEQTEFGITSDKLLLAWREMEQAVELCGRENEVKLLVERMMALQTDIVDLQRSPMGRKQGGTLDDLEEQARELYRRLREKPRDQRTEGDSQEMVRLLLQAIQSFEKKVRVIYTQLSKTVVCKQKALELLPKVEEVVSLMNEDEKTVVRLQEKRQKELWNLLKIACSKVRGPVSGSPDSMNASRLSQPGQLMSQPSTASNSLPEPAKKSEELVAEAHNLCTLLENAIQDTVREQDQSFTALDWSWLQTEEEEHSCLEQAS
# [9] = target: T3, Inhibitor of nuclear factor kappa-B kinase subunit beta (Homo sapiens); conditions: at 1 µM
# [10] = target: T4, Inhibitor of nuclear factor kappa-B kinase subunit epsilon (Homo sapiens) (UniProt Q14164); conditions: at 0.1 µM
# T4 sequence (whole entry): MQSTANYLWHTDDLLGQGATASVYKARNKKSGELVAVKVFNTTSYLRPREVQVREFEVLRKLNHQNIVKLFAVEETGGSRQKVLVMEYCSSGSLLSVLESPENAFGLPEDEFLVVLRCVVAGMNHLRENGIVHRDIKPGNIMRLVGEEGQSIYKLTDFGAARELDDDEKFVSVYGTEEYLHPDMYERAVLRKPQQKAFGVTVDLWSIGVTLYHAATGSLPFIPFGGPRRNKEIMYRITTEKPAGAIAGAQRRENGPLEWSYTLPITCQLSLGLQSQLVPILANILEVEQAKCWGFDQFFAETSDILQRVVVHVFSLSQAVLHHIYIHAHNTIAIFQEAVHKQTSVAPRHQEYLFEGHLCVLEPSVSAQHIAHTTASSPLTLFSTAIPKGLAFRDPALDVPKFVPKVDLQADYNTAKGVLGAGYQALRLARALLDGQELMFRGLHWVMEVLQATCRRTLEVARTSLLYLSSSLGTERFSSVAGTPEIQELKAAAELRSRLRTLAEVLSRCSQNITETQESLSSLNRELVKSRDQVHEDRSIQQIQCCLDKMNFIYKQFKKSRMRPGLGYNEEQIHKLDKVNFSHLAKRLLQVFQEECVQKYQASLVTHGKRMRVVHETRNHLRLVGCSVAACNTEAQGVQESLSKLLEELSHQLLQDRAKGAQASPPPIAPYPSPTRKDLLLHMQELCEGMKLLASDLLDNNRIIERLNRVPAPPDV
# [11] = target: T4, Inhibitor of nuclear factor kappa-B kinase subunit epsilon (Homo sapiens); conditions: at 1 µM
# [12] = target: T5, Serine/threonine-protein kinase Nek1 (Homo sapiens) (UniProt Q96PY6); conditions: at 0.1 µM
# T5 sequence (whole entry): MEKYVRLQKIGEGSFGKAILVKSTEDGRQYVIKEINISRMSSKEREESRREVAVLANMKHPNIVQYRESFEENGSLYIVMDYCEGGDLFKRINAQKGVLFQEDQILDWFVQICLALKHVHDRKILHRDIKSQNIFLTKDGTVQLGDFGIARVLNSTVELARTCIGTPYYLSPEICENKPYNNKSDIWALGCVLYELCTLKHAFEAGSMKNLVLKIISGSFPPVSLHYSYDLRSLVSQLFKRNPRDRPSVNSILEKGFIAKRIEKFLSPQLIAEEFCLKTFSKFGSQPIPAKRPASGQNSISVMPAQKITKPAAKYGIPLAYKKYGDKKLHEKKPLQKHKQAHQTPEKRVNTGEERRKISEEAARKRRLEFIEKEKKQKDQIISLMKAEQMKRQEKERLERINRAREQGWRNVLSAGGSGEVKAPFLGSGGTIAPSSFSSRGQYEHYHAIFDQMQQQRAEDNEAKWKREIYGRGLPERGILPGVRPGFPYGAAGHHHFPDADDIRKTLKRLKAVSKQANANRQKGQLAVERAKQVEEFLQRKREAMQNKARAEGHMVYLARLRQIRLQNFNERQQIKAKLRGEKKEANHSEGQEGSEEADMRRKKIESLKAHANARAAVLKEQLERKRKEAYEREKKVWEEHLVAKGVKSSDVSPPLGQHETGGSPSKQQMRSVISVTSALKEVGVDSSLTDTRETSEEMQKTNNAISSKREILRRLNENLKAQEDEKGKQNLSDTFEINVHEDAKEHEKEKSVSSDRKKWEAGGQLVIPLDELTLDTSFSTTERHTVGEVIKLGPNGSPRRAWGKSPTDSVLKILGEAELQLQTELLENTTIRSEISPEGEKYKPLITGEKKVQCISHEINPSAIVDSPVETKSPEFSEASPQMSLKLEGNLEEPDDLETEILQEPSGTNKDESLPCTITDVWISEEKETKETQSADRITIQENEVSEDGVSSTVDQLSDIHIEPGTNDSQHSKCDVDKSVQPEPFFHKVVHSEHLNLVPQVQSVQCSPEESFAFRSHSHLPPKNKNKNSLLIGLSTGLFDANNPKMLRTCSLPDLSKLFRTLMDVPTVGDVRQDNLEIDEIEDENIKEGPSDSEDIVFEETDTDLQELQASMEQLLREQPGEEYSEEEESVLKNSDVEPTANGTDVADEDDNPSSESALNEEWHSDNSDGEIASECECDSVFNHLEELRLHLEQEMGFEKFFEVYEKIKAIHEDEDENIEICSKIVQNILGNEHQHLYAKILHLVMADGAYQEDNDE
# [13] = target: T5, Serine/threonine-protein kinase Nek1 (Homo sapiens); conditions: at 1 µM
# [14] = target: T6, Serine/threonine-protein kinase Nek2 (Homo sapiens) (UniProt P51955); conditions: at 0.1 µM
# T6 sequence (whole entry): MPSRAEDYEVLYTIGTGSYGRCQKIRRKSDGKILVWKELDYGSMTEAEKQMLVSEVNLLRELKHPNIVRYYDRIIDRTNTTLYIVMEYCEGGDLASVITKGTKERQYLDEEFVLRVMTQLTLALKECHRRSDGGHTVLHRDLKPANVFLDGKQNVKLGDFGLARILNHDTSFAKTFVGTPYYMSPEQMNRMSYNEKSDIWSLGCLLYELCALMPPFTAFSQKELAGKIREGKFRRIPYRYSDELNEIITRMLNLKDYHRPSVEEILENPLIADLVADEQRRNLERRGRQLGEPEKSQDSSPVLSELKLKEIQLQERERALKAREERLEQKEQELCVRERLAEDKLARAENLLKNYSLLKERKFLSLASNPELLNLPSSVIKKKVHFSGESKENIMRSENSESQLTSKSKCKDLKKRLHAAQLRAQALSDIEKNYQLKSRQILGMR
# [15] = target: T6, Serine/threonine-protein kinase Nek2 (Homo sapiens); conditions: at 1 µM
# [16] = target: Serine/threonine-protein kinase Nek6 (Homo sapiens) (UniProt Q9HC98); conditions: at 0.1 µM
# [17] = target: Serine/threonine-protein kinase Nek6 (Homo sapiens) (UniProt Q9HC98); conditions: at 1 µM
# [18] = target: Serine/threonine-protein kinase Nek7 (Homo sapiens) (UniProt Q8TDX7); conditions: at 0.1 µM
# [19] = target: Serine/threonine-protein kinase Nek7 (Homo sapiens) (UniProt Q8TDX7); conditions: at 1 µM
# [20] = target: T7, Serine/threonine-protein kinase Nek9 (Homo sapiens) (UniProt Q8TD19); conditions: at 0.1 µM;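 also: reported value is the mean percent inhibition of NEK9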
# T7 sequence (whole entry): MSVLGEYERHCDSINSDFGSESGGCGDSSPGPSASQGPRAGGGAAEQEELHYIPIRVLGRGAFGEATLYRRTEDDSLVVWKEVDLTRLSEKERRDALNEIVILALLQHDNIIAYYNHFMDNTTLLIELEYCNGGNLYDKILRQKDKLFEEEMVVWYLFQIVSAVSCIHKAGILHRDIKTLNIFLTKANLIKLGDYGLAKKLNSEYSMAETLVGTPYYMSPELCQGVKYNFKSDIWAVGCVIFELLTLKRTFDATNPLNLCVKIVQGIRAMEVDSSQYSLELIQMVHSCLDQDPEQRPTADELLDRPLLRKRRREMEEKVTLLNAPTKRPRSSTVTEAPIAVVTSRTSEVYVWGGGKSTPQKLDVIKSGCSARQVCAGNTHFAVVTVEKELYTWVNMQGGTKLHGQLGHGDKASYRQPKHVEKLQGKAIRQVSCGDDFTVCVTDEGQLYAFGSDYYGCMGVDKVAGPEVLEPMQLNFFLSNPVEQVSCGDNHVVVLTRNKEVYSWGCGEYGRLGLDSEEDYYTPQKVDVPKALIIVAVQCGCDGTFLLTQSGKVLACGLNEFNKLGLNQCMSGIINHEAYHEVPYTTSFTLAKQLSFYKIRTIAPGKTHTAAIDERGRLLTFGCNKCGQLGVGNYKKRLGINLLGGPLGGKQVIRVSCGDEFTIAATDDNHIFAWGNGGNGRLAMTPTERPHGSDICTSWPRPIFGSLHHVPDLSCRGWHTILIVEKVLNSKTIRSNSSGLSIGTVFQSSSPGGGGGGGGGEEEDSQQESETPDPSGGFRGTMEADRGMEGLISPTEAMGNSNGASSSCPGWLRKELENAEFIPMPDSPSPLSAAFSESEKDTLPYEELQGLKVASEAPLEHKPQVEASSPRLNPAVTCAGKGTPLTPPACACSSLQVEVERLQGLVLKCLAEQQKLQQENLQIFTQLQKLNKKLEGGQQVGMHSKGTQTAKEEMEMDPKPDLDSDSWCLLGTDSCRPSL
# Chain of Serine/threonine-protein kinase Nek7 (Homo sapiens) (Q8TDX7 whole entry, looked up): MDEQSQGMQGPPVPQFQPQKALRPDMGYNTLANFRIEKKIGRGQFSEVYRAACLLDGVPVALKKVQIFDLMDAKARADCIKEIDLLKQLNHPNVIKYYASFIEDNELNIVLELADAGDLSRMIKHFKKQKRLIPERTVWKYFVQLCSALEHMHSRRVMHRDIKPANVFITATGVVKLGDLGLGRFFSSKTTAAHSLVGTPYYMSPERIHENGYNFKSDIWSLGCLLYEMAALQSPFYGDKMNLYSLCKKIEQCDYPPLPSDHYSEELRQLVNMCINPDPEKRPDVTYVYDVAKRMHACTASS
# Chain of Serine/threonine-protein kinase Nek6 (Homo sapiens) (Q9HC98 whole entry): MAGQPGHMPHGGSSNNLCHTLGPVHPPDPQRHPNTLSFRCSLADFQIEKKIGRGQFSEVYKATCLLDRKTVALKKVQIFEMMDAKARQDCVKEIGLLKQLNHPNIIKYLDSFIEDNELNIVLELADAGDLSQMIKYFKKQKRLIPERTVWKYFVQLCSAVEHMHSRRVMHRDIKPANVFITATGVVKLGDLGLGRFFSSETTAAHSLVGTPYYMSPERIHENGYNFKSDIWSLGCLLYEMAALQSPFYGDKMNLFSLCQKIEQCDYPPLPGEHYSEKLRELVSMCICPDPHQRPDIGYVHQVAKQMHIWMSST
# Chain of Casein kinase II subunit alpha (Homo sapiens) (P68400 whole entry, looked up): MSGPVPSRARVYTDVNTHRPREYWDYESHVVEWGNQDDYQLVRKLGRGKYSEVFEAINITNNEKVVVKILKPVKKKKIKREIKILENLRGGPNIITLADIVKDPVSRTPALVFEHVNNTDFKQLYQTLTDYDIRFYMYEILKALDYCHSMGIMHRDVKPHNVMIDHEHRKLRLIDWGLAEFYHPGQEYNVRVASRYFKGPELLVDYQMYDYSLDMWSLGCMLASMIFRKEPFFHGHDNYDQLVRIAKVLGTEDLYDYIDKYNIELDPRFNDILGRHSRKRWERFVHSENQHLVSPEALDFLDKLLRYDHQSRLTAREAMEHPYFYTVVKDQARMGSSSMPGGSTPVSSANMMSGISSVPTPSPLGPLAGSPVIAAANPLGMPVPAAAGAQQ
# Chain of Sphingosine kinase 1 (Homo sapiens) (Q9NYA1 whole entry): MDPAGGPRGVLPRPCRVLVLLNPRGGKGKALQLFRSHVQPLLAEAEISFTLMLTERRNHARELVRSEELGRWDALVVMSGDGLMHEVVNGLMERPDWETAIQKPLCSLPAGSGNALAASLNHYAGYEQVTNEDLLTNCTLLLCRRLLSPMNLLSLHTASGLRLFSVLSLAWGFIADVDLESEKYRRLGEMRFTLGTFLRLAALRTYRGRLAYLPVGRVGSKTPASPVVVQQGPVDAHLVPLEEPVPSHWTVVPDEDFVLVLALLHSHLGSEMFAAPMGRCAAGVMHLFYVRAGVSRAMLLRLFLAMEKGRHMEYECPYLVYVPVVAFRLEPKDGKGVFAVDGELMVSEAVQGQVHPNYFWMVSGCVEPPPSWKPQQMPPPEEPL
compound,measurement,setting,value
Cc1ccc(C(=O)NC(C)C)cc1-c1ccc(C(=O)NCC2CC2)cc1,inhibition,[1],-2.98%
same,inhibition,[2],-1.05%
same,inhibition,[3],1.77%
same,inhibition,[4],7.28%
same,inhibition,[5],0.22%
same,inhibition,[6],2.97%
same,inhibition,[7],-1.81%
same,inhibition,[8],-0.39%
same,inhibition,[9],-1.83%
same,inhibition,[10],-5.06%
same,inhibition,[11],-4.16%
same,inhibition,[12],-1.29%
same,inhibition,[13],-1.39%
same,inhibition,[14],-3.14%
same,inhibition,[15],-3.6%
same,inhibition,[16],-3.09%
same,inhibition,[17],-3.72%
same,inhibition,[18],-6.3%
same,inhibition,[19],-4.59%
same,inhibition,[20],3.16%

# Source: ChEMBL document CHEMBL1961873, “Compounds: GSK PKIS; Assays: Nanosyn kinase panel” (2012)
